Holding throughout (assay): NCI-60 one-dose screen, 48 h (100 = growth as untreated, 0 = no growth, -100 = all killed)
One assay has as its system NCI-H23 lung. The note with it: 10 µM unless noted.
Another assay relates to NCI-H226 lung. The following applies: 10 µM unless noted.
The next assay deals with NCI-H322M lung. The following applies: 10 µM unless noted.
Another assay relates to HOP-62 NSCLC. The note with it: 10 µM unless noted.
The next assay deals with NCI-H460 lung. The following applies: 10 µM unless noted.
The next assay deals with HOP-92 NSCLC. The note with it: 10 µM unless noted.
The next assay concerns NCI-H522 lung. The following applies: 10 µM unless noted.
Another assay has as its system A549/ATCC NSCLC. The note with it: 10 µM unless noted.
For another assay, the system named is 786-0 renal. The following applies: 10 µM unless noted.
The test system of another assay is COLO 205 colon. The note with it: 10 µM unless noted.
Another assay concerns DU-145 prostate. The following applies: 10 µM unless noted.
Another assay concerns K-562 leukemia. The following applies: 10 µM unless noted.
The test system of a further assay is MALME-3M melanoma. The following applies: 10 µM unless noted.
In the next assay the test system is MDA-MB-231 breast. The following applies: 10 µM unless noted.
A further assay has as its system RXF 393 renal. The following applies: 10 µM unless noted.
The next assay concerns SF-268 CNS. The note with it: 10 µM unless noted.
Another assay concerns SF-295 CNS. The note with it: 10 µM unless noted.
The next assay relates to SF-539 CNS. The note with it: 10 µM unless noted.
The next assay concerns UACC-257 melanoma. The following applies: 10 µM.
Another assay has as its system M14 melanoma. The following applies: 10 µM unless noted.

This is part of a sample that, as a whole, favours compounds with a hit. Of some 83,000 tested, about 20% had one in any assay.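 Method: cells in 96-well plates; compound added at one concentration; 48 h incubation; percent growth measured; values under 10 scored active.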 Unmarked numbers belong to inactive results. Activity calls are given as the source filed them.

As for `COc1cc(/C=N/Nc2ccnc3cc(Cl)ccc23)cc(OC)c1O`, the growth in the assay with NCI-H23 lung is -42% (active); in the assay with NCI-H226 lung, 96.2%; with NCI-H322M lung, -45.1% (active); in the assay with HOP-62 NSCLC, -78% (active); in the assay on NCI-H460 lung it was -63.9% (active); in the assay with HOP-92 NSCLC it was -74% (active). Further, the growth with NCI-H522 lung is -73.8% (active); in the assay with A549/ATCC NSCLC, -82.2% (active); in the assay with 786-0 renal it was -87.5% (active); with COLO 205 colon it was 72%; with DU-145 prostate, -24.6% (active); in the assay on K-562 leukemia, -54.8% (active). Besides, the growth was -88.3% (active) with MALME-3M melanoma; -74.6% (active) in the assay with MDA-MB-231 breast; -86.8% (active) in the assay with RXF 393 renal; -37.3% (active) with SF-268 CNS; -80.3% (active) in the assay on SF-295 CNS; -85% (active) in the assay on SF-539 CNS. Further, the growth in the assay with UACC-257 melanoma was 112%; in the assay with M14 melanoma, -90.1% (active).

For `Cc1ccc(NC(=O)c2ccc(CN3CCN(C)CC3)c(I)c2)cc1Oc1ccc(-c2[nH]nc3ncnc(N)c23)cc1`, the growth is 87.9% in the assay with NCI-H23 lung; 91.8% in the assay on NCI-H226 lung; 89.8% in the assay with NCI-H322M lung; 105% with HOP-62 NSCLC; 90.4% with NCI-H460 lung; 83.4% in the assay on HOP-92 NSCLC. Moreover, the growth was 46.6% in the assay with NCI-H522 lung; 66.1% in the assay with A549/ATCC NSCLC; -74.7% (active) in the assay on 786-0 renal; 53% in the assay on COLO 205 colon; 99.6% in the assay on DU-145 prostate; 1.61% (active) in the assay on K-562 leukemia. Moreover, the growth in the assay on MALME-3M melanoma is -72.7% (active); with MDA-MB-231 breast, 39.3%; with RXF 393 renal, 44.9%; in the assay on SF-268 CNS, 90.3%; with SF-295 CNS, 78.4%; with SF-539 CNS, 67.5%. Moreover, the growth with UACC-257 melanoma was -46.4% (active).

On to `NS(=O)(=O)c1ccc(-n2cc(CC=O)nn2)cc1`, for which the growth in the assay with NCI-H23 lung is 105%; in the assay with NCI-H226 lung, 99%; in the assay on NCI-H322M lung, 111%; in the assay on HOP-62 NSCLC, 105%; in the assay on NCI-H460 lung, 105%; in the assay on HOP-92 NSCLC, 94.8%. In addition, the growth in the assay on NCI-H522 lung was 94.5%; in the assay on A549/ATCC NSCLC, 103%; with 786-0 renal, 102%; with COLO 205 colon, 121%; with DU-145 prostate, 107%; in the assay with K-562 leukemia it was 93.6%. Also, the growth with MALME-3M melanoma was 108%; in the assay with MDA-MB-231 breast, 103%; in the assay on RXF 393 renal it was 99.5%; with SF-268 CNS it was 102%; in the assay on SF-295 CNS, 98.6%; in the assay on SF-539 CNS, 99%. In the assay with UACC-257 melanoma, the growth was 102%.

As for `Cc1ccc(/C=C/CC(=O)Nc2ccc(C(=O)Nc3ccc(F)cc3N)nc2)cn1`, the growth is 45.7% in the assay on NCI-H23 lung; 50.3% in the assay on NCI-H226 lung; 52.7% in the assay on NCI-H322M lung; 51.1% in the assay on HOP-62 NSCLC; 45.6% in the assay with NCI-H460 lung; -3.93% (active) in the assay on HOP-92 NSCLC. The growth was 2.35% (active) in the assay on NCI-H522 lung; 43.8% with A549/ATCC NSCLC; 51.4% in the assay on 786-0 renal; 25% in the assay on COLO 205 colon; 34.9% with DU-145 prostate; 20.4% in the assay on K-562 leukemia. Besides, the growth was 23.9% with MALME-3M melanoma; 54.7% in the assay on MDA-MB-231 breast; 37.2% in the assay with RXF 393 renal; 45.2% with SF-268 CNS; 49.1% with SF-295 CNS; 40.8% in the assay on SF-539 CNS. In the assay with UACC-257 melanoma, the growth is 32.9%.

As to `O=C1c2cc(Br)ccc2-n2c1nc1cc(Br)ccc1c2=O`, the growth in the assay with NCI-H23 lung was 58.6%; in the assay on NCI-H226 lung, 78.3%; with NCI-H322M lung, 88.7%; in the assay on HOP-62 NSCLC it was 82.3%; in the assay on NCI-H460 lung, 85.4%; with HOP-92 NSCLC it was 134%. The growth in the assay with NCI-H522 lung was 68.9%; with A549/ATCC NSCLC, 67.1%; with 786-0 renal it was 88.5%; with COLO 205 colon, 85.7%; in the assay with DU-145 prostate, 74.1%; with K-562 leukemia it was 73.9%. In addition, the growth with MALME-3M melanoma was 44.1%; in the assay on MDA-MB-231 breast, 75.5%; with RXF 393 renal it was 97.6%; in the assay with SF-268 CNS, 78%; in the assay with SF-295 CNS, 87%; in the assay on SF-539 CNS, 92.4%. Further, the growth in the assay on UACC-257 melanoma is 43.1%.

As to `COc1ccc(-c2nc(SCCC(C)C)nc(N/N=C\c3ccc(O)cc3)c2C#N)cc1`, the growth is 36.3% with NCI-H23 lung; 97.3% with NCI-H226 lung; 82.7% in the assay on NCI-H322M lung; 61.9% with HOP-62 NSCLC; 10.9% with NCI-H460 lung; 67.7% in the assay with HOP-92 NSCLC. Besides, the growth with NCI-H522 lung is 87.7%; with A549/ATCC NSCLC it was 60.2%; with 786-0 renal, 34%; in the assay on COLO 205 colon, 106%; in the assay on DU-145 prostate, 59.7%; in the assay on K-562 leukemia it was 42.2%. The growth with MALME-3M melanoma was 79.3%; in the assay with MDA-MB-231 breast, 54.2%; with RXF 393 renal, 78%; with SF-268 CNS, 55.7%; in the assay with SF-295 CNS, 91.6%; with SF-539 CNS, 35.1%. In addition, in the assay on UACC-257 melanoma, the growth was 111%.

For `N=c1c2cc(-c3ccccc3)oc2ncn1/N=C/c1ccccc1`, the growth in the assay with NCI-H23 lung is 98.1%; in the assay with NCI-H226 lung it was 98.9%; in the assay with NCI-H322M lung it was 94.5%; in the assay on HOP-62 NSCLC, 87.4%; in the assay with NCI-H460 lung, 57.6%; in the assay on HOP-92 NSCLC it was 92%. In addition, the growth was 42.1% in the assay on NCI-H522 lung; 71.2% in the assay on A549/ATCC NSCLC; 78.6% in the assay with 786-0 renal; 88.1% in the assay on COLO 205 colon; 96.7% with DU-145 prostate; 27.6% in the assay on K-562 leukemia. For the same molecule, the growth in the assay on MALME-3M melanoma is 48.9%; in the assay on MDA-MB-231 breast, 95.1%; in the assay on RXF 393 renal, 49.4%; in the assay with SF-268 CNS, 89%; with SF-295 CNS, 84.3%; in the assay on SF-539 CNS it was 85.8%. Also, the growth with UACC-257 melanoma was 85.6%.

`O=C(CN1CCN(c2cc(=O)n(-c3ccccc3)c3ccccc23)CC1)Nc1ccc([N+](=O)[O-])cc1`: the growth in the assay on NCI-H23 lung is 82.5%; in the assay on NCI-H226 lung it was 83.5%; in the assay on NCI-H322M lung, 88.1%; with HOP-62 NSCLC, 95.1%; in the assay with NCI-H460 lung, 94.3%; in the assay on HOP-92 NSCLC, 76.5%. Further, the growth is 82.5% with NCI-H522 lung; 95.1% with A549/ATCC NSCLC; 90.5% in the assay on 786-0 renal; 107% in the assay on COLO 205 colon; 99.8% in the assay with DU-145 prostate; 71.4% in the assay with K-562 leukemia. In addition, the growth in the assay with MALME-3M melanoma was 83.9%; with MDA-MB-231 breast, 77.2%; with RXF 393 renal, 68.7%; in the assay with SF-268 CNS it was 89.7%; in the assay with SF-295 CNS, 103%; with SF-539 CNS it was 91.7%. Moreover, the growth in the assay on UACC-257 melanoma is 90.3%.
